The record followed here is PubChem BioAssay AID1063 (University of Pittsburgh Molecular Library Screening Center, 2008).

Hit rate of the full screen: of about 200,000 compounds, about 18,000 (9%) were called active. Only a selection was taken, and actives are over-represented in it overall. Values without a mark were called inactive. Rule as the data show it: active = inhibition above about 50%; inactive = the rest.

A short description of the assay: antileishmanial activity against promastigotes – primary screen (AID 1063).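 Also: promastigotes grown with compound for 44 hours at 28 °C.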 To be noted: Leishmania major promastigotes, resazurin fluorescence viability; at 10 µM; hits give high values.
Consider `Cc1ccc(S(=O)(=O)N2CCOCC2)cc1NC(=O)CSc1nnc(N)s1`, for which the inhibition (commonly the change of the read-out against control, counted positive when it falls) is -4.64%.
With `Cn1nc(-c2ccccc2)c(-c2nc(-c3ccc(Cl)cc3)no2)c1Cl`, the inhibition is -4.1%.
Turning to `Cc1cccc(N2C(=O)CC(SC(N)=Nc3ccccc3)C2=O)c1` (stereo not drawn), the inhibition was 45.7%.
As to `COc1ccc(C2Nc3ccccc3C(=O)N2Cc2ccccc2)cc1Cn1nnc2ccccc21` (stereo not drawn), the inhibition was 97% (active).
Take `CC(=O)c1ccc(N2CCN(S(=O)(=O)c3c(C)[nH]c(=O)[nH]c3=O)CC2)cc1`: the inhibition was -5.88%.
The result for `O=C1NC(c2ccc(-c3ccccc3[N+](=O)[O-])o2)C(C(=O)c2ccc(Cl)cc2)C(O)(C(F)(F)F)N1` (stereo not drawn) reads 57.7% (active).
The result for `O=C(O)CSc1nccc2ccccc12` reads -6.68%.
For `OC(COc1ccccc1)Cn1cc(Br)cn1` (stereo not drawn), the inhibition is -7.06%.
For the compound `O=C(NNC(=S)NC1CCCCC1)c1ccccc1Cl`, the inhibition was 16.1%.
In the case of `CC1CCCCC1NC(=O)CO/N=C/c1ccc(OC(F)F)cc1` (stereo not drawn), the inhibition was 13.4%.
On to `Cc1ccc(/C=N/NC(=O)COc2ccccc2-c2ccccc2)cc1`, for which the inhibition was 4.74%.
Take `Cc1ccc(C(=O)N/C(=C\c2ccco2)C(=O)N2CCSCC2)cc1C`: the inhibition was 10.4%.
The result for `O=C(NNC(=O)c1ccccc1[N+](=O)[O-])Nc1ccccc1C(F)(F)F` reads 0.59%; that for `Cc1c(C=O)n(C)n(-c2ccccc2)c1=O`, 0.34%.
In the case of `C[C@H](NC(=O)c1ccccc1Cl)C(=O)OCCOc1cccc(Cl)c1`, the inhibition was -6.25%.
Regarding `CN(Cc1nc2ccc(F)cc2[nH]1)Cc1nc(CC2CC2)no1`, the inhibition is -4.94%.
Turning to `C=CCOC(=O)C1=C[C@@H](c2ccccc2)C[C@@H](OCc2ccc(CO)cc2)O1`, the inhibition was 13.8%.
To `Cc1ccc(NC(=S)N(Cc2ccco2)C(C)c2cccs2)cc1` (stereo not drawn) belongs 51.8% (active); to `O=c1[nH]c(N2CCN(Cc3ccc4c(c3)OCO4)CC2)nc2c1CCCC2`, 0.88%.
Regarding `O=C(COC(=O)/C=C/c1ccc(S(=O)(=O)N2CCCCCC2)cc1)NCc1ccccc1Cl`, the inhibition is 65.4% (active).
`CC(OC(=O)c1ccc2ccccc2n1)C(=O)c1ccccc1` (stereo not drawn): the inhibition is -9.05%.
On to `Nc1c(C(=O)NCc2ccccc2)nnn1Cc1cccc(Cl)c1`, for which the inhibition is -2.28%.
The result for `O=C(CN1C(=O)C2C3CCC(C3)C2C1=O)Oc1ccc2ccccc2c1` (stereo not drawn) reads 7.23%.
For `Cc1ccc(-c2csc(-c3c[nH]c4ccccc34)n2)cc1`, the inhibition is -3.69%.
For `O=C(Cc1ccc(Cl)cc1)NCc1nc(-c2ccccc2)no1`, the inhibition was -1.26%.
As for `COc1ccc(OCC(=O)NNC(=O)c2cccc(C)c2)cc1`, the inhibition was -6.27%.
Turning to `O=c1c2sccc2nc(SCc2cc(=O)n3ccccc3n2)n1-c1ccc(Br)cc1`, the inhibition was 12.1%.
To `COCCn1nnnc1C(c1ccccc1Cl)N1CCN(c2ccccc2OC)CC1` (stereo not drawn) belongs -0.67%; to `CC(=O)NC(=S)NNC(=O)c1ccc(Br)cc1`, -4.54%.
With `Cn1nnnc1SCC(=O)Nc1nc2ccccc2s1`, the inhibition was -3.39%.
As for `Cc1cc(C)c(C#N)c(SCc2[nH]nc3c2C(c2ccccc2)C(C#N)=C(N)O3)n1` (stereo not drawn), the inhibition is 8.99%.
For `C/C=N/NC(=O)CCCC(=O)N/N=C/C`, the inhibition was 13.8%.
To `c1ccc2c(c1)CSc1sccc1C2=C1CCNCC1` belongs 58.3% (active).
The result for `CC(C)(C)c1csc(NC2=NS(=O)(=O)c3ccccc32)n1` reads -6.96%.
In the case of `CCOc1cccc(NC(=O)C2CCCN(S(=O)(=O)c3ccc(OC)cc3)C2)c1` (stereo not drawn), the inhibition is 30.8%.
With `O=C(NNc1cc(Cl)ccc1Cl)c1cccnc1Cl`, the inhibition was -4.41%.
The result for `COc1ccc(CN2CN(C3CCCC3)CSC2=S)cc1` reads 5.66%; that for `CN1/C(=C\C(=O)c2oc3ccccc3c2N)C(C)(C)c2ccccc21`, 5.73%; that for `N#Cc1ccc(C(=O)Nc2cccc3cccnc23)c(F)c1`, -0.23%.
`Cc1sc2c(c1C)c(=O)n(-c1ccccc1)c(=O)n2CC(=O)NCC1CCCO1` (stereo not drawn): the inhibition was -0.67%.
On to `Cc1ccc(NC(=O)COc2ccc(-n3ccnc3)cc2)cc1Cl`, for which the inhibition was 86.5% (active).
Take `CCCC1=Nc2cc(C(=O)NCc3ccco3)ccc2Sc2ccccc21`: the inhibition was 91.3% (active).
As for `CC1(C)C2CCC1(C)C(OC(=O)c1ccc(O)cc1)C2` (stereo not drawn), the inhibition is 14.5%.
As for `C/C(CC(=O)N1CCN(C=O)CC1)=N\NC(=O)c1ccc(Br)cc1`, the inhibition is -4.54%.
In the case of `O=C(N/N=C/c1cc2c(cc1Br)OCO2)C1COc2ccccc2O1` (stereo not drawn), the inhibition is 38%.
`Cc1cc(/C=C2\SC(=Nc3ccc(N4CCOCC4)cc3)N(C)C2=O)c(C)n1-c1cccnc1`: the inhibition was 0.4%.
Take `CCOc1ccc(NC(=O)CCC(=O)N/N=C/c2ccc([N+](=O)[O-])s2)cc1`: the inhibition is 96.6% (active).
As for `c1ccc(Nc2nc(N3CCOCC3)c3ccccc3n2)cc1`, the inhibition is 79.3% (active).
As to `CC(C)OCC(O)CN1CCN(C(c2ccccc2)c2ccccc2)CC1` (stereo not drawn), the inhibition is 0.57%.
`CN(CC(=O)Nc1ccccc1F)CC(=O)Nc1ccccc1Br`: the inhibition is -4.41%.
Take `COCc1[nH]nc2c1C(C1C=CCCC1)C(C#N)=C(N)O2` (stereo not drawn): the inhibition was 45.2%.
In the case of `O=[N+]([O-])c1ccc(N2CCN(CC(O)COc3ccccc3)CC2)cc1` (stereo not drawn), the inhibition is 32.1%.
As for `CSCc1ccc(C(=O)Nc2cc(C)cc(C)c2)cc1`, the inhibition is -3.2%.
`O=c1c([N+](=O)[O-])cccn1Cc1ccc(F)cc1Cl`: the inhibition is 13.1%.
`Cc1cccc(-n2c(N)cc(=O)nc2SC(C)C(=O)NC2CCCCC2)c1` (stereo not drawn): the inhibition is 55.9% (active).
Turning to `Cn1c(C(=O)NCCCN2CCN(c3cccc(Cl)c3)CC2)cc2c(=O)n(C)c3ccccc3c21`, the inhibition is 62.5% (active).
On to `Cc1ccc(NC(=S)NCCN2CCOCC2)cc1`, for which the inhibition is 2.32%.
Regarding `Cc1cc(=O)oc2c1c(C)nn2-c1ccc(Cl)cc1`, the inhibition is -5.67%.
For `CCCCCCCCCOC1OC(CO)C(O)C(O)C1NC(C)=O` (stereo not drawn), the inhibition is 16.4%.
As to `COc1ccc([N+](=O)[O-])cc1NC(=O)COC(=O)/C=C/c1ccco1`, the inhibition is -8.41%.
Turning to `CCc1nnc(NC(=O)CCC(=O)NCc2ccccc2OC)s1`, the inhibition was -6.69%.
To `CCOCCCNS(=O)(=O)Cc1ccccc1` belongs -9.59%; to `CCc1c(SCCC(=O)O)nc2ccccc2c1C`, -1.78%.
